The panel holds about 83,000 compounds, 20% with a hit somewhere; the sample as a whole holds those more often.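 Single-concentration screen, 48 h exposure, 96-well plates. Endpoint: percent growth. Below 10 = active.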 Activity calls are given as the source filed them.

The test system of the test is HL-60(TB) leukemia. Description: NCI-60 one-dose screen, 48 h (100 = growth as untreated, 0 = no growth, -100 = all killed). As to conditions: 10 µM unless noted.
Regarding `Oc1ccccc1/C=N\NC(=S)Nc1ccc(F)cc1`, the growth is -10.3% (active).

In the case of `COc1ccc(C2c3ccccc3NC(=O)N2C2CCN(C)CC2)c(OC)c1` (configuration not stated), the growth was 92.7% (inactive).

As for `O=C1Nc2ccc(F)cc2/C1=N/c1nnc(Sc2ccccc2)s1`, the growth was 49.6% (inactive).

As to `COc1ccccc1Nc1cc(O)c2c(=O)cc(-c3ccccc3)oc2c1`, the growth is -6.07% (active).

As to `O=C(c1ccccc1)N1N=C(c2ccccc2)CC1c1nnc2n(Cc3ccccc3)c(=O)c3c4c(sc3n12)CCCC4` (configuration not stated), the growth is 97.7% (inactive).

Consider `CC1CCc2cc(F)cc3c(=O)c(C(=O)O)cn1c23` (configuration not stated), for which the growth was 107% (inactive).

Take `CCCCCCCC/C=C\CCCCCCCCOc1cccc(CC(=O)NCC[N+]2(C)CCCC2)c1`: the growth is 49.3% (inactive).

Turning to `COc1cc2ccc(C(C)=O)cc2cc1OC`, the growth is 133% (inactive).

On to `O=c1c2cccc(Cl)c2sc2c(NCCCNCCO)nc3ccccc3c12`, for which the growth was -17.8% (active).

Regarding `Cc1cc(Nc2nc(N3CCN(C)CC3)nc3ccccc23)n[nH]1`, the growth is 96.6% (inactive).

As for `O=C(c1nc2ccccc2[nH]1)C1C(c2ccc(F)cc2)C2CC3CCCCC3N2[C@@]12C(=O)Nc1ccc(Cl)cc12` (some centres not stated), the growth was 33.2% (inactive).

Turning to `Cn1cc(-c2csc(-c3c[nH]c4ccccc34)n2)c2cnccc21`, the growth was -30.2% (active).

Consider `Nc1ccc(/C=N/Nc2ccnc3c(N)cccc23)c2cccnc12`, for which the growth is -60.4% (active).

As to `COc1cc2c(/C=C3/C(=O)Nc4ccc(O)cc43)c(Cl)n(Cc3cc(OC)c(OC)c(OC)c3)c2cc1C`, the growth is -33.7% (active).

Take `CCOC(=O)c1ccc2c(c1)[n+](=O)c(C(=O)C1CCCS1)c(C(F)(F)F)n2[O-]` (configuration not stated): the growth is -69% (active).

With `CCN1Cc2nc3sc(C)c(C)c3c(=O)n2C=C1C`, the growth was 1.07% (active).

As to `Cc1ncc(C(=O)Nc2ccc(CN3CCN(C)CC3)c(C(F)(F)F)c2)cc1C#Cc1c(N)ncc2ccc(C#N)cc12`, the growth was 45.8% (inactive).

On to `COc1ccc(-c2csc(NC(=O)CSc3nc(C)c(-c4ccccc4)n3Nc3ccccc3)n2)cc1`, for which the growth was 50.3% (inactive).

For `COc1nc2ccccc2cc1-c1nc2c(cnn2-c2ccccc2)c(=O)[nH]1`, the growth is 11.2% (inactive).

In the case of `C(CCCC1=NCCO1)CCCC1=NCCO1`, the growth is 112% (inactive).

Turning to `CC(=[N-])N1CCC[C@@H](Nc2c3ccccc3nc3ccccc23)C1.[Cl][Pt].[NH-]CCC[NH-]`, the growth is 17% (inactive).

Turning to `COc1ccc(/C=C/C(=O)/C=C(/C=C/c2ccc(OC)c(OC)c2OC)OB(F)F)c(OC)c1OC`, the growth is 8.53% (active).

For the molecule `CCOC(=O)[C@@H]1[C@H](c2ccccc2)[C@H]([N+](=O)[O-])[C@H](c2cn(-c3ccccc3)nc2C)N1Cc1ccccc1`, the growth is 77.7% (inactive).

For the molecule `COc1cc(C=C2C(=O)N(C)C(=O)N(C)C2=O)cc(CN2CCCCC2)c1O`, the growth was 96.3% (inactive).

Consider `COc1ccc(-c2cc(C(=O)N3N=C(c4ccc(N)cc4)CC3c3ccc(OC)cc3)c3cc(OC)ccc3n2)cc1` (configuration not stated), for which the growth was -7.72% (active).

`O=C(O)c1cc([N+](=O)[O-])ccc1Cl`: the growth was 104% (inactive).

In the case of `O=C(NOC1OC(CO)C(O)C(O)C1O)Nc1ccccc1` (configuration not stated), the growth was 74.5% (inactive).

These data come from PubChem BioAssay (NCI).
